Screening data as filed in PubChem.
Epigenetic reg: Quantitative High-Throughput Screen for Regulators of Epigenetic Control | murine LDR cells, GFP reporter derepression, 30 h | Potency, µM (titrated, usually from 53.9 µM), hits mostly activators | hit rate 0.2% among 280,000; note: nearly all actives have a fitted effect of over 60% in size
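Derepression of a silenced CMV-GFP reporter in murine LDR cells is scored by enumerating GFP-positive cells with a laser-scanning microplate cytometer after 30 hours of treatment at 37 C.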
Vif-APOBEC3G blk: qHTS for Inhibitors of Vif-A3G Interactions: qHTS | DNA dC->dU-editing enzyme APOBEC-3G (Homo sapiens), Q9HC16 | HeLa A3G-eYFP + Vif (tagged APOBEC3G with the HIV-1 protein that degrades it), YFP fluorescence, overnight | Potency, µM (titrated, usually from 46.1 µM), hits mostly inhibitors | hit rate 0.076% among 410,000; note: nearly all actives have a fitted effect of over 60% in size
Target sequence (Q9HC16 whole entry, looked up): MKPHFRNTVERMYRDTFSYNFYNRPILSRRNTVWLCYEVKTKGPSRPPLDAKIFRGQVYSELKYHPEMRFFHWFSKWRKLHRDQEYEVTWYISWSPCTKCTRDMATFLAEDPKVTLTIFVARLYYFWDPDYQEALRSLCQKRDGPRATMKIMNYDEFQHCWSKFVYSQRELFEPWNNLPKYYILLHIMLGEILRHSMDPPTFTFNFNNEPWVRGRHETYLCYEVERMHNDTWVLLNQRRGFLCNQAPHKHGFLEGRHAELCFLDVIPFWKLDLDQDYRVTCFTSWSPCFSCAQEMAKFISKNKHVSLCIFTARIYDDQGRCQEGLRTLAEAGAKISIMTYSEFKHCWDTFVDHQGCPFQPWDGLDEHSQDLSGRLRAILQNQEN
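HeLa cells stably expressing Vif and C-terminally eYFP-tagged A3G, seeded overnight at 37 deg C, then exposed to compound by pintool overnight at 37 deg C. Rise in yellow fluorescence (Ex 488/Em 500-530, Acumen) marks blocked Vif-driven A3G degradation.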
Vif-APOBEC3F blk: qHTS for Inhibitors of Vif-A3F Interactions: qHTS; Potency, µM (series often up to 46.1 µM); HeLa A3F-eYFP + Vif (tagged APOBEC3F with the HIV-1 protein that degrades it), YFP fluorescence increase; hit rate 0.2% among 390,000; note: nearly all actives have a fitted effect of over 65% in size
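Fluorescence increase (Ex 488/Em 500-530) after overnight compound treatment at 37 deg C flags inhibition of Vif-driven A3F-eYFP loss in stable HeLa A3F-eYFP/Vif cells seeded overnight beforehand.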
A number is an active result; - = inactive; ? = inconclusive; . = no result shown. Shown are actives, neighbours in structure and some others; about 0.34% of the full set was active somewhere. Calls come from the whole dose curve; as a rule, active = well fitted curve in the direction sought with a large enough effect; inconclusive = small, poorly fitted or top-dose-only effect, or another doubt; inactive = no such curve, though single readings can be large; an effect the other way counts as inactive or inconclusive.

SMILES	Epigenetic reg	Vif-APOBEC3G blk	Vif-APOBEC3F blk
CN1CCN(C2=CC3=CC(=C(C#N)C#N)CCC3CC2)CC1 (centres undefined)	?	-	-
COc1ccc(NC(=O)CCc2nnc3n(C)c(=O)c4sccc4n23)cc1	-	.	.
COc1cc(/C=C(\C#N)c2nc3ccccc3o2)ccc1O	2.2µM	-	-
COc1ccc(C(c2c(O)cc(C)n(Cc3ccco3)c2=O)N2CCN(c3ccccc3)CC2)cc1 (centres undefined)	-	-	-
COC(=O)C[C@H]1c2ccccc2S(=O)(=O)N1c1ccc(N(C)C)cc1	.	-	.
N=c1n(CC(=O)c2ccc(Br)cc2)c2ccccc2n1Cc1ccccc1	.	-	-
CCN(CC)CCCOc1cc2nc(N3CCCN(C)CC3)nc(NC3CCN(C)CC3)c2cc1OC	.	-	.
CCOC(=O)c1cc(-c2ccccc2)sc1NC(=O)C(C)(C)C	-	-	-
CCc1nc(-c2cc(S(=O)(=O)N3CCN(c4ccccc4F)CC3)ccc2OC)no1	-	-	-
NC(=O)N/N=C/c1sc(N2CCCCC2)nc1-c1cccs1	.	?	-
O=[N+]([O-])c1ccc(/C=C/C2=NN(c3ccccc3)C(c3ccco3)C2)cc1 (centres undefined)	0.79µM	-	-
O=S(=O)([N-]c1nc2ccccc2nc1-[n+]1ccc(-c2ccncc2)cc1)c1ccccc1	-	-	3.5µM
Cc1c(C(=O)OC/C(O)=C(\C#N)c2nc3ccccc3[nH]2)oc2ccccc12	-	?	22µM
N#C/C(=C/c1ccccc1)C(=O)NCc1ccccc1	-	-	-
COc1ccc(Nc2nc3ccccc3nc2NS(=O)(=O)c2cccs2)cc1	-	-	-
C(=Nc1cccnc1)c1ccc2ccccc2n1	.	-	.
CC(=O)Nc1ccc(/C=C2\C=Cc3ccccc32)cc1	.	-	.
COc1cc(/C=C(\C#N)c2nc(-c3cc4ccccc4oc3=O)cs2)ccc1O	4.5µM	-	?
CCOC(=O)/C=C(\C)Sc1cc(O)c2ccccc2c1O	-	?	22µM
O=C1c2ccccc2C(=O)N1c1nc(-c2ccc(F)cc2)cs1	.	-	.
Cc1cc(C)cc(NC(=S)NC(=O)C2CC2)c1	.	-	13µM
Cc1c(C(=O)OCC(O)=C(C#N)c2nc3ccccc3[nH]2)oc2ccc(Br)cc12	.	-	?
CN(C)c1ccc(/C=C/c2cnnc3ccccc23)cc1	.	8.9µM	.
CCOC(=O)C1=CN(C(=O)OC(C)(C)C)C(CN2C(=O)COCC2=O)C1 (centres undefined)	.	-	.
Cc1cc(NC(=S)NC(=O)C2CC2)ccc1Br	-	-	-
SMILES	Epigenetic reg	Vif-APOBEC3G blk	Vif-APOBEC3F blk
CCN1CCc2c(sc(NC(=O)c3ccc(S(=O)(=O)N(C)C4CCCCC4)cc3)c2C(N)=O)C1	-	?	?
COc1ccc(Cl)cc1S(=O)(=O)NCc1ccc2c(c1)CCN2C(=O)c1cccc(C)c1	-	-	-
CC(C)CC(NC(=O)OCc1ccccc1)C(=O)NC(Cc1c[nH]c2ccccc12)C(=O)O (centres undefined)	.	-	.
O=S(=O)([N-]c1nc2ccccc2nc1-[n+]1ccccc1)c1ccccc1	-	-	?
O=S(=O)(Nc1nc2ccccc2nc1OCC(F)(F)F)c1cccs1	-	-	25µM
CCCCN(CC)C(=O)CSc1c2c(nc3ccc(Cl)cc13)CCCC2	-	-	-
O=[N+]([O-])c1ccc(NN=Cc2ccc(O)cc2)nc1	.	-	-
Cc1ccc2c(c1)cc1c(=O)n(CC(=O)N3CCCCC3)nc(C)n12	-	-	-
CC1=Nc2ccc(C)cc2/C1=C/c1c(N)n2oc(C)cc2nc1=O	?	?	11µM
O=C(Nc1ccc(Cl)cc1Cl)[C@@H]1CC=C[C@@H]2CCN(Cc3ccccc3)C(=O)[C@@H]21	.	-	.
COc1cc(NC(=O)Cn2c(=O)n(Cc3ccccc3Cl)c(=O)c3cc(OC)c(OC)cc32)cc(OC)c1	-	-	-
CCOc1cc(C2Nc3ccccc3C(=O)N2Cc2ccco2)ccc1O (centres undefined)	.	-	.
O=[N+]([O-])c1ccc(N/N=C\c2cccn2-c2ccccc2)nc1	-	11µM	?
COc1ccccc1N1CCN(Cc2cc(Br)c(O)c3ncccc23)CC1	?	-	?
O=c1c2cccc3c(N4CCOCC4)ccc(c32)c2nc3ccccc3n12	13µM	.	.
Cc1ccc(S(=O)(=O)c2cc3ccccc3oc2=Nc2ccc3c(c2)OCCO3)cc1	-	-	-
Cc1c(CCO)sc[n+]1CC(=O)c1ccccc1	.	-	.
COc1ccc(C)cc1NC(=O)c1cn(C)c(=O)c2cc(OC)c(OC)cc12	-	-	-
O=C(NCCOc1ccccc1)c1cccc2c1C(=O)c1ccc(Cl)cc1S2(=O)=O	.	-	-
COc1cccc(N2CCN(Cc3nc4ccccc4c(=O)[nH]3)CC2)c1	-	-	-
CN(C)c1ccc(/C=C/c2ccncc2)cc1	-	?	28.2µM
Cc1cc(C)n(-c2nc(Nc3ccccc3)nc(-n3nc(C)cc3C)n2)n1	-	-	-
Cc1ccc2[nH]c(O)c(N=Nc3ccccc3[N+](=O)[O-])c2c1	.	-	-
CN(C)c1ccc(/C=C2\C=Cc3ccccc32)cc1[N+](=O)[O-]	.	-	.
COC(=O)[C@@H]1[C@H]2SC(C)(C)[C@H](C(=O)OC)N2C(=O)N1Cc1cc2ccccc2n1S(=O)(=O)c1ccccc1	.	-	.
SMILES	Epigenetic reg	Vif-APOBEC3G blk	Vif-APOBEC3F blk
CCCCn1c(NC(=O)c2ccccc2)c(C#N)c2nc3ccccc3nc21	-	?	?
CCOC(=O)CCCC(=O)N1CCN(/[N+]([O-])=N/Oc2ccc([N+](=O)[O-])cc2[N+](=O)[O-])CC1	.	-	.
O=C(Nc1nccs1)c1cccc(N2C(=O)c3cccc4c([N+](=O)[O-])ccc(c34)C2=O)c1	12.6µM	?	?
COc1ccc(-n2nc3c(N4CCCC(C(=O)NCCc5ccccc5C)C4)nnc(C)c3c2C)cc1 (centres undefined)	?	?	22.4µM
CCCN1CCc2c(sc(NC(=O)c3ccc(S(=O)(=O)N4CCN(C(=O)OCC)CC4)cc3)c2C(N)=O)C1	.	?	10µM
CC(=O)/C(N=Nc1cc(C)ccc1O)=C(\C)O	-	?	25.1µM
CCCOCc1ccc(O)c2ncccc12	3.5µM	-	-
COc1ccc(N2CC(c3nc(-c4ccccc4C)no3)CC2=O)cc1Cl (centres undefined)	-	-	-
CC1(C)Cc2ccccc2C2CC(O)C(=O)N21 (centres undefined)	?	?	25µM
S=C(NCc1ccco1)Nc1ccccn1	-	-	?
CCOC(=O)c1c(NC(=O)c2ccc(S(=O)(=O)N3CCC(C)CC3)cc2)sc2c1CCN(C)C2	?	?	10µM
Cc1cn2c(N)c(C=C3C=C(Cl)C(=O)C(Cl)=C3)c(=O)nc2s1	-	-	10µM
CC1CCN(S(=O)(=O)c2nnc(NC(=O)c3cccc(Br)c3)s2)CC1	-	-	-
N#Cc1sc2nc(C3CC3)cc(-c3ccc(Cl)cc3)c2c1N	-	-	-
CN(C)c1ccc(/C=C/c2ccc3ccccc3[n+]2C)cc1	-	-	-
N=C1/C(=C/c2coc3ccccc3c2=O)C(=O)N=C2SC(c3ccco3)=NN12	-	-	?
COc1ccc(C(=O)N/N=C/c2ccc(OC)c(CSc3ccccn3)c2)cc1	-	-	-
COc1cc2nc(/C=C/c3ccc(N(C)C)cc3)sc2cc1SC	11.2µM	?	8.91µM
